An excerpt weighted towards active compounds, which were near 27% of everything screened.
EphB4 antag = blocks human EphB4 binding to ephrin-B2. 97,000 tested, 0.15% active. EphB4 LBD / TNYL-RAW-Alexa532 peptide, fluorescence polarization. inhibition, % at 7 µM;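 active = inhibition above the screen-wide mean inhibition plus 3 SD, cut at about 15% in these data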;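 also: 0% = DMSO wells and 100% = excess unlabeled TNYL-RAW peptide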
CYP2C19 inhib = human CYP2C19 inhibition; 96,000 tested, 21% active; AID 778; inhibition, % at 5 µM; CYP2C19 Supersomes, luciferin-H EGE luminescence, 30 min;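 active = CYP2C19 inhibition above a set limit at 5 µM in the primary screen, cut at about 50% in these data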;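 also: plate controls were negative control wells for no effect and 2.5 mM tranylcypromine positive control for full effect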
CYP2C9 inhib = inhibitors of human CYP2C9; P11712; CYP2C9 Supersomes, luciferin-H conversion, luminescence; inhibition, % at 5 µM; 96,000 tested, 20% active;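 active = blocking of liver enzyme CYP2C9 beyond about 50% at 5 µM, limit read from the data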
CYP2C19 activ = cytochrome P450 2C19 (human) activation; 96,000 tested, under 10 active; P33261; recombinant CYP2C19, luciferin-H EGE luminescence; hits give high values; 0 = fully inhibited enzyme, 1 = untreated enzyme; AID 1025; activation factor at 5 µM;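 active = activation factor of at least 2 at 5 µM in the primary screen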;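 also: 0 = wells with 2.5 mM tranylcypromine and 1 = vehicle-only wells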
CYP2C9 act = activators of human CYP2C9. P11712. recombinant CYP2C9, luciferin-H conversion, luminescence; hits give high values; factor 1 = untreated enzyme, 0 = blocked. activation factor at 5 µM. 96,000 tested, 1.4% active;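 active = activation factor of 2 or more for CYP2C9 at a 5 µM dose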;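 also: 0 = sulfaphenazole-blocked wells and 1 = vehicle-only wells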
* marks the source's active call; other numbers are inactive results; . = no result shown.

SMILES	EphB4 antag	CYP2C19 inhib	CYP2C9 inhib	CYP2C19 activ	CYP2C9 act
O=C(CCC1CCCC1)NCc1ccccn1	-5	39	20	0.6	0.8
Cc1ccc(C(=O)COC(=O)C2CC(=O)N(c3nc(-c4ccccc4)cs3)C2)cc1 (configuration not stated)	5	71*	79*	0.3	0.2
COc1ccc(NC2=C(C)C(=O)CC2)cc1	6	13	19	0.9	0.8
CC(C)(C)OC(=O)N1CCC[C@H]1c1nnc(SCc2ccccc2F)o1	2	61*	60*	0.4	0.4
CC1=NN(c2nc(-c3ccc(Cl)cc3)cs2)C(=O)C1	-7	-8	60*	1.1	0.4
CCOC(=O)CCCNC(=O)COC(=O)c1cccc(C)c1O	.	67*	47	0.3	0.5
CNC(=O)NC(=S)NC(=O)c1ccc(OC)cc1	-4	44	4	0.6	1
O=C(CCSc1nnc2ccc3ccccc3n12)Nc1ccc(F)cc1	1	31	-113	0.7	2.1*
Cc1sc2nc(SCC(=O)NCc3cccs3)[nH]c(=O)c2c1C	-3	19	67*	0.8	0.3
Nc1ccc(C(=O)c2ccc3c(c2)OCCO3)cc1N	-1	.	.	.	.
Cc1ccc(S(=O)(=O)NCCOCCNS(=O)(=O)c2ccc(C)cc2)cc1	4	68*	-101	0.3	2*
CC1CCCCN1C(=O)CSc1ccc(-c2ccc(F)cc2)nn1 (configuration not stated)	-8	61*	35	0.4	0.7
CC1(C)CC(=O)C2=C(C1)OC1=C(C(=O)CC(C)(C)C1)C2c1ccc(O)cc1O	8	20	-147	0.8	2.5*
O=C(NC1CCCCC1)C(c1ccncc1)N(CC1CCCO1)C(=O)C(F)(F)F (configuration not stated)	2	58*	42	0.4	0.6
O=C(/C=N/O)NCc1ccncc1	-10	-3	11	1	0.9
CC(C)N(C(=O)CSc1nnc(NC(=O)C2CCC2)s1)C(C)C	-1	-10	-29	1.1	1.3
O=C(CN1C(=O)c2ccccc2S1(=O)=O)Nc1ccccc1	2	49	18	0.5	0.8
Cc1ccc2[nH]c3c(c2c1)CC/C(=C/c1ccccc1)C3=O	-1	40	29	0.6	0.7
CCOC(=O)CN(C#N)c1nc(C)cc(C)n1	0	-4	-27	1	1.3
CCCCOC(=O)CCNc1n[nH]c(=O)[nH]c1=O	.	1	4	1	1
COc1ccc2c(=O)c(N3C(=O)c4ccccc4C3=O)c(C)oc2c1	-16	0	11	1	0.9
CCCOc1ccc(CSc2nnc(CCC)n2N)cc1	-4	66*	55*	0.3	0.5
Cc1ccc(-c2cc(C(=O)NC3=NCCS3)c3cc(Br)ccc3n2)o1	3	52*	20	0.5	0.8
O=S(=O)(Nc1ccncc1)c1ccccc1	-7	0	7	1	0.9
O=C(Oc1ccnc2cc(Cl)ccc12)N1CCCCCC1	.	31	33	0.7	0.7
SMILES	EphB4 antag	CYP2C19 inhib	CYP2C9 inhib	CYP2C19 activ	CYP2C9 act
CCC(NC(=O)NCc1ccc2c(c1)OCO2)(C(F)(F)F)C(F)(F)F	3	86*	52*	0.1	0.5
CCn1c(SCC(=O)N2CCOCC2)nc2sc3c(c2c1=O)CCCC3	5	38	66*	0.6	0.3
COc1ccccc1N1CCN(CCOc2c(OC)cccc2OC)CC1	-1	15	-118	0.9	2.2*
COCc1cc(C)nc(SCC(=O)Nc2cccc3cccnc23)c1C#N	-5	-18	16	1.2	0.8
COc1ccc(-c2nc(C#N)c(NCCCn3ccnc3)o2)cc1OC	-1	81*	86*	0.2	0.1
NC(=O)C1CNc2ccccc2O1 (configuration not stated)	5	-6	-3	1.1	1
CCOC(=O)CNC(=O)c1ccc2[nH]c3c(c2c1)CCCC3	8	24	34	0.8	0.7
C=CCn1c(SCC(=O)NC(=O)NCc2ccco2)nc2sc(CC)cc2c1=O	.	38	71*	0.6	0.3
CC(C)c1ccc(CNc2cc(N3CCCC3)ccc2[N+](=O)[O-])cc1	10	30	53*	0.7	0.5
Cc1ccc(S(=O)(=O)N/N=C\C=C\c2ccccc2)cc1	2	17	84*	0.8	0.2
C=C1N(c2ccc(Cl)cc2)C(=O)OC1(C)C	-1	58*	27	0.4	0.7
Cc1ccccc1C(=O)NC(=S)Nc1sc2c(c1C#N)CCC(C)C2 (configuration not stated)	-1	34	63*	0.7	0.4
O=C(c1ccc2c(c1)OCO2)N1CCN=C1SCc1ccccc1	.	35	32	0.7	0.7
Nc1c(C(=O)NCc2ccco2)sc2nc(N3CCOCC3)c3c(c12)CCCC3	1	-7	56*	1.1	0.4
N#Cc1nc(COc2ccc(F)cc2)oc1N1CCCC1	8	96*	28	0	0.7
COc1ccc(OC)c(S(=O)(=O)Nc2ccccc2C(F)(F)F)c1	2	.	.	.	.
COc1ccc2[nH]c(=S)[nH]c2c1	3	5	5	0.9	0.9
CS(=O)(=O)N1CCN(c2ccccc2NC(=O)c2ccc(-c3ccc(Cl)cc3Cl)o2)CC1	8	25	50*	0.8	0.5
CCCNS(=O)(=O)c1ccc(NC(=O)Cc2cccs2)cc1	-6	.	.	.	.
CNC(=S)N1N=C(c2ccc(C)cc2)CC1c1ccc(Cl)cc1 (configuration not stated)	-6	29	90*	0.7	0.1
CC1=C(C(=O)NCc2ccccn2)C2(CCC(C)CC2)OC1=O (configuration not stated)	11	77*	12	0.2	0.9
Cc1ccc(-n2c(SCC(=O)NCC3CCCO3)nc3c(c2=O)SCC3)cc1 (configuration not stated)	.	10	12	0.9	0.9
O=C(C1CC1)N1CCc2cc(Br)cc(S(=O)(=O)NCc3ccc4c(c3)OCO4)c21	.	67*	14	0.3	0.9
O=C1CC(N2CCC(c3nc4ccccc4o3)CC2)C(=O)N1c1ccc(Cl)c(C(F)(F)F)c1 (configuration not stated)	2	8	40	0.9	0.6
CCSCc1nnc(SCC(=O)Nc2nc3ccccc3s2)n1C	4	18	63*	0.8	0.4
CC(=O)c1cc(-c2ccccc2)n(CC(=O)N2CCC(C)CC2)c1C	0	.	.	.	.
CCOc1ccc(OCCN(C)Cc2ccccc2)cc1	-4	30	1	0.7	1
COc1ccc(-c2coc3cc(O)ccc3c2=O)cc1OC	1	5	-106	0.9	2.1*
CCc1ccc(OCC(=O)N/N=C2\CC(=O)c3ccccc32)cc1	5	82*	44	0.2	0.6
CCN(c1ccc2c(c1)OCO2)S(=O)(=O)c1cc(Br)cc2c1N(C(C)=O)CC2	-10	56*	-43	0.4	1.4
